Assay results: PubChem BioAssay
The source made the active and inactive calls. Unless noted, how the calls were made is not given here.

Experiments:
[1] = system: Wnt5a (protein binding on small-molecule microarray); assay: small molecules binding Wnt5a protein – biophysical, small-molecule microarray, 635/667 nm fluorescence, primary screen (AID 1142); conditions: 635 nm fluorescence, higher = more signal;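 further: fluorescence read at 667 nm with signal to noise per printed feature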
[2] = ATP-based viability of Huh7 replicon cells – cell-based, CellTiter-Glo luminescence, basal, 48 h, cytotoxicity control for HCV replication inhibitor project, primary screen (AID 1143); conditions: higher = more signal, called active from +8 up or from −8 down;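 further: Huh7 hepatoma cells carrying a hepatitis C replication reporter with no stimulus; test concentration not given here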
[3] = Pseudomonas biofilm growth suppression – PAO1 strain, BacTiter-Glo luminescence, LB-PBS, primary screen (AID 1144); conditions: P. aeruginosa PAO1 biofilm, 12 h, higher = more signal
[4] = basal CRE-LacZ reporter activity in PC12 – cell-based, unstimulated, primary screen (AID 1145); conditions: no forskolin, luminescence, 4.5 h, higher = more signal, called active from +8 up or from −8 down
[5] = forskolin-driven CRE-LacZ activity in PC12 – cell-based, CRE-LacZ reporter, forskolin-stimulated, primary screen (AID 1146); conditions: luminescence, 4.5 h, higher = more signal, called active from +8 up or from −8 down;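 further: PC12 cells with 6xCRE LacZ reporter stimulated by forskolin 10 µM; beta-galactosidase reporter signal reflecting CREB driven transcription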
[6] = target: Streptavidin (Streptomyces avidinii) (UniProt P22629); assay: compounds binding control protein streptavidin – biophysical, small-molecule microarray, 635/667 nm fluorescence, artefact control for SMM compound annotation, primary screen (AID 1147); conditions: higher = more signal;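 further: signal reflects streptavidin binding to arrayed compounds as a control protein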
[7] = probe aInhba binding on compound microarray – biochemical, small-molecule microarray, 635/667 nm fluorescence, primary screen (AID 1148); conditions: higher = more signal;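 further: score merges 667nm spot fluorescence with signal-to-noise for antibody binding to printed compounds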
[8] = target: Torsin-1A (Homo sapiens) (UniProt O14656); assay: TOR1A wild-type binding on microarray – cell lysate, small-molecule microarray, lysate, 635/667 nm, primary screen (AID 1149); conditions: COS7 hTOR1A-WT lysate, 635 nm fluorescence, higher = more signal
[9] = target: Torsin-1A (Homo sapiens) (UniProt O14656); assay: torsin A mutant lysate binding on microarrays – cell lysate, small-molecule microarray, COS7 lysate, 635/667 nm fluorescence, primary screen (AID 1150); conditions: COS7 hTOR1A mutant lysate, 635 nm fluorescence, higher = more signal;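 further: score pools 667 nm emission and signal to noise measuring lysate protein binding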
[10] = system: Sonic hedgehog protein (Shh); assay: Sonic hedgehog microarray binding compounds – biochemical, small-molecule microarray, 635/667 nm fluorescence, primary screen (AID 1151); conditions: 635 nm fluorescence, higher = more signal;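 further: Shh protein binding to compounds spotted on small-molecule microarray slides; score combines spot fluorescence intensity with signal-to-noise across triplicate slides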
[11] = optical density shifts of acrAB sulA E. coli – strain DRC41, OD650, 48 h, E. coli filamentation inducer project, primary screen (AID 1152); conditions: higher = more signal, called active from +8 up or from −8 down;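 further: E. coli MC1000 strain DRC41 lacking acrAB efflux pump and sulA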
[12] = probe aLefty1 binding on compound microarray – biochemical, small-molecule microarray, 635/667 nm fluorescence, primary screen (AID 1153); conditions: higher = more signal;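 further: score merges spot fluorescence with signal-to-noise ratio from the scanned slide images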
[13] = plasmodial surface anion channel blockers, osmotic lysis – cell-based, P. falciparum Indochina, OD700, 1 h, primary screen (AID 1154); conditions: P. falciparum Indochina infected RBC osmotic lysis, higher = more signal, called active from +8 up or from −8 down
[14] = plasmodial surface anion channel blockers, osmotic lysis – cell-based, P. falciparum Indochina, OD700, 2 h, primary screen (AID 1155);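 further: lysis reports solute entry through the parasite surface anion channel PSAC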; conditions: P. falciparum Indochina infected erythrocytes, higher = more signal, called active from +8 up or from −8 down
[15] = changes in parasitized red cell lysis, either direction – P. falciparum Indochina, OD700, 3 h, PSAC antagonist project, primary screen (AID 1156); conditions: P. falciparum-infected erythrocytes, osmotic lysis, higher = more signal, called active from +8 up or from −8 down
[16] = plasmodial surface anion channel blockers, osmotic lysis – cell-based, P. falciparum Indochina, OD700, 18 h, primary screen (AID 1157); conditions: P. falciparum Indochina infected erythrocytes, osmotic lysis OD700, 18 h; higher = more signal, called active from +8 up or from −8 down
[17] = S6 kinase pathway phospho-S6 level changes – cell-based, A549, cytoblot, luminescence, serum-stimulated, primary screen (AID 1158); conditions: 5 h, higher = more signal;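 further: serum-stimulated A549 lung adenocarcinoma cells; signal is phosphorylated S6 detected by cytoblot immunostaining with HRP secondary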
[18] = target: NADPH oxidase 2 (Homo sapiens) (UniProt P04839); assay: compounds shifting NOX2 Amplex Red fluorescence – cell-based, HEK293-NOX2, PMA-stimulated, NOX inhibitor project, primary screen (AID 1159); conditions: 45 min, higher = more signal, called active from +8 up or from −8 down; further: test concentration not given here
[19] = target: NADPH oxidase 4 (Homo sapiens) (UniProt Q9NPH5); assay: compounds shifting NOX4 Amplex Red fluorescence – cell-based, HEK293-NOX4, tetracycline-induced, NOX inhibitor project, primary screen (AID 1160); conditions: HEK293-NOX4, Amplex Red H2O2 fluorescence, 45 min; higher = more signal, called active from +8 up or from −8 down
[20] = target: NADPH oxidase 5 (Homo sapiens) (UniProt Q96PH1); assay: compounds shifting NOX5 Amplex Red fluorescence – cell-based, HEK293-NOX5, NOX inhibitor project, primary screen (AID 1161); conditions: HEK293-NOX5, ionomycin, 45 min, higher = more signal
Chain of NADPH oxidase 5 (Homo sapiens) (Q96PH1 whole entry, looked up): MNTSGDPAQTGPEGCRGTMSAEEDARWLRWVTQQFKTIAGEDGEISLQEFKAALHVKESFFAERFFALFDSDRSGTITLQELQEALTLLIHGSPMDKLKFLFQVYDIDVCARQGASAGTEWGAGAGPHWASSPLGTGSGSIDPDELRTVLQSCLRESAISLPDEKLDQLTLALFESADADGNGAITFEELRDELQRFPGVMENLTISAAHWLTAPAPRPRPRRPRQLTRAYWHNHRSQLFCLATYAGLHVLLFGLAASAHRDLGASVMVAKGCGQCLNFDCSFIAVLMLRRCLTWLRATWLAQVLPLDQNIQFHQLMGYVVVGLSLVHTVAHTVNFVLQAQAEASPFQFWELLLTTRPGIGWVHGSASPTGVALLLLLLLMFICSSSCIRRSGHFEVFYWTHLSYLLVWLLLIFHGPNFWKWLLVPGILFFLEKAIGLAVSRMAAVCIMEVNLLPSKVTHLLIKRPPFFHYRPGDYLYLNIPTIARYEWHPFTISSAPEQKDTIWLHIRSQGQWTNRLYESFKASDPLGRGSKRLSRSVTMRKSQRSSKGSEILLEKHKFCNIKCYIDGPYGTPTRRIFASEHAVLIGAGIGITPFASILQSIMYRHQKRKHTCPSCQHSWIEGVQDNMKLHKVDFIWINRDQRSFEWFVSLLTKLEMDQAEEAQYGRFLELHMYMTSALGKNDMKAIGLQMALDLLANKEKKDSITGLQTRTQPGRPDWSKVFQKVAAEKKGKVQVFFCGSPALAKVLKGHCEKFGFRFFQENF

Chain of Torsin-1A (Homo sapiens) (O14656 whole entry, looked up): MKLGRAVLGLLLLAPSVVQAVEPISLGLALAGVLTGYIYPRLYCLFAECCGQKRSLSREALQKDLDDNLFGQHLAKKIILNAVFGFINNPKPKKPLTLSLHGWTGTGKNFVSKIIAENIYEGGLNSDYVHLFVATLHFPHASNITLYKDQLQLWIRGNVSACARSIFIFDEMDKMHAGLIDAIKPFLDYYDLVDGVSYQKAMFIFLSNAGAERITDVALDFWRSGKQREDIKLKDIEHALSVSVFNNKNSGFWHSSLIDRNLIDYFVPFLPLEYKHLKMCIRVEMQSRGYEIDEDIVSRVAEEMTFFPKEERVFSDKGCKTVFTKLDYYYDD
Chain of NADPH oxidase 4 (Homo sapiens) (Q9NPH5 whole entry, looked up): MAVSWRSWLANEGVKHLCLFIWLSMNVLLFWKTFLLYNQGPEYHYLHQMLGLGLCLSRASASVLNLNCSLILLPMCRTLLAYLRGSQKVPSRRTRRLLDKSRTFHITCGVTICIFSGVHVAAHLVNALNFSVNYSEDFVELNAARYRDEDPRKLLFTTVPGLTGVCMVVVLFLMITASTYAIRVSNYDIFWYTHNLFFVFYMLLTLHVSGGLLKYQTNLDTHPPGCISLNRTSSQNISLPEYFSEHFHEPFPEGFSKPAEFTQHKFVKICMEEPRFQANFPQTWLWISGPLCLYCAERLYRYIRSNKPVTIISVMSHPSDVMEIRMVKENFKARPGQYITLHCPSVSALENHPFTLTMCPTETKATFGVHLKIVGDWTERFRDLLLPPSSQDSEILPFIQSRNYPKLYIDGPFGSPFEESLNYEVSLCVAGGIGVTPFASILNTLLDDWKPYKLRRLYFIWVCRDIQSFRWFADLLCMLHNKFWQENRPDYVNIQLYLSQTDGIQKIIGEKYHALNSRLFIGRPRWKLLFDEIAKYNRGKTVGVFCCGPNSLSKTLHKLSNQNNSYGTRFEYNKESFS
Chain of NADPH oxidase 2 (Homo sapiens) (P04839 whole entry, looked up): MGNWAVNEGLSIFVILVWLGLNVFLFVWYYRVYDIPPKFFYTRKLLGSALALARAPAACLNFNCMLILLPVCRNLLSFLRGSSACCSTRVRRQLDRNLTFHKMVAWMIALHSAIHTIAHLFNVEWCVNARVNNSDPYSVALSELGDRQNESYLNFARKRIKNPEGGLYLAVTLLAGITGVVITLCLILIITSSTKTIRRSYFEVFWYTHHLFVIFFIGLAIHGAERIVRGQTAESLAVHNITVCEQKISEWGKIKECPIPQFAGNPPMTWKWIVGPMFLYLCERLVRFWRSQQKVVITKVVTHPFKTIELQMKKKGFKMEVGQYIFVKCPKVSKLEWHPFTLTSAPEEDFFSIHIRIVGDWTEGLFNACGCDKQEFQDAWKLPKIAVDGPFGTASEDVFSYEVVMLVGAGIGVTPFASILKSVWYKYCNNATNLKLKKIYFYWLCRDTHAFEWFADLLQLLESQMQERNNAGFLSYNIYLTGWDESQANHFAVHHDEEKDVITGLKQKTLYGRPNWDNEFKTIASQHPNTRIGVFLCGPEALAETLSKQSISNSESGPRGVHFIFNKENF
Chain of Streptavidin (Streptomyces avidinii) (P22629 whole entry, looked up): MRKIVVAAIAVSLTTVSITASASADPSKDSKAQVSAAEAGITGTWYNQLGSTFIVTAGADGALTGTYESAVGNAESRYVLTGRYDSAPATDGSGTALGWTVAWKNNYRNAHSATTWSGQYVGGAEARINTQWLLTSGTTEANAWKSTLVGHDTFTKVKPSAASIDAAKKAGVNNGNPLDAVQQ

| SMILES | composite z-score [1] | z-score [2] | z-score [3] | z-score [4] | z-score [5] | composite z-score [6] | composite z-score [7] | composite z-score [8] | composite z-score [9] | composite z-score [10] | z-score [11] | composite z-score [12] | z-score [13] | z-score [14] | z-score [15] | z-score [16] | z-score [17] | z-score [18] | z-score [19] | z-score [20] |
| --- | --- | --- | --- | --- | --- | --- | --- | --- | --- | --- | --- | --- | --- | --- | --- | --- | --- | --- | --- | --- |
| CC(C)(C)N1CC=CC23O[C@@H]4/C=C\CCCOC(=O)C4[C@H]2C(=O)N(CCCCCCO)[C@@H]3C1=O (stereo not given in full) | -0.731 | -0.0711 (inactive) | -1.95 (inactive) | -0.224 (inactive) | -0.739 (inactive) | -1 | -0.0719 | 0.467 | 0.488 | -0.22 | 1.88 (inactive) | 0.0903 | 1.64 (inactive) | -0.353 (inactive) | 0.703 (inactive) | -0.331 (inactive) | 1.97 | 0.834 (inactive) | -0.0239 (inactive) | 2.04 |
| [N-]=[N+]=Nc1ccccc1[C@@H]1OC(c2ccc(OCCCO)cc2)=N[C@]1(Cc1ccccc1)C(N)=O | -0.0757 | -2 (inactive) | -0.0461 (inactive) | 0.195 (inactive) | -1.49 (inactive) | 0.533 | 0.451 | 0.245 | 0.305 | -0.0762 | 1.7 (inactive) | 0.0576 | 30.7 (active) | 31.3 (active) | 2.22 (inactive) | 3.17 (inactive) | -0.414 | 0.865 (inactive) | 0.46 (inactive) | -1.48 |
| C=C(C(=O)CC[C@@H](OC(C)=O)c1cccc(OCCO)c1)C(C)C | -0.162 | -0.344 (inactive) | 0.0482 (inactive) | 2.29 (inactive) | 1.23 (inactive) | -0.377 | 0.0053 | 1.93 | 0.456 | 2 | -0.369 (inactive) | 0.11 | 3.09 (inactive) | -0.0769 (inactive) | 1.38 (inactive) | 0.0127 (inactive) | -0.78 | 0.825 (inactive) | -1.12 (inactive) | -1.05 |
| COC(=O)[C@@]1(Cc2ccc(F)cc2)[C@H]2c3cc(C(=O)N(C)C)n(CCn4cc([N+](=O)[O-])nc4C)c3C[C@H]2CN1C(=O)c1ccccc1 | 0.453 | 0.278 (inactive) | -0.0864 (inactive) | -0.761 (inactive) | 0.17 (inactive) | 0.0438 | 0.234 | -0.0611 | 0.373 | -0.755 | -2.34 (inactive) | 0.0861 | 0.496 (inactive) | 0.288 (inactive) | 0.0718 (inactive) | 0.544 (inactive) | 0.0938 | 0.762 (inactive) | -0.00316 (inactive) | -0.683 |
| COC(=O)[C@@]1(Cc2ccccc2)[C@H]2c3cc(C(=O)N4CCCC4)n(Cc4ccc(C(F)(F)F)nc4)c3C[C@H]2CN1C(=O)c1ccccc1 | 0.836 | -2.97 (inactive) | 0.519 (inactive) | 0.0075 (inactive) | -0.611 (inactive) | 1.78 | 0.446 | 1.03 | 0.774 | -0.878 | -1.31 (inactive) | 0.689 | 2.24 (inactive) | 0.145 (inactive) | 1.45 (inactive) | 0.444 (inactive) | -0.467 | 0.262 (inactive) | 0.396 (inactive) | -3.03 |
| CCOC(=O)C1=CCC(c2cc3ccccc3[nH]2)N(S(=O)(=O)c2ccccc2[N+](=O)[O-])C1 (stereo not given) | 0.379 | -5.05 (inactive) | -0.295 (inactive) | -0.172 (inactive) | -0.0943 (inactive) | -0.141 | -0.101 | 0.0459 | 0.609 | -0.312 | -0.485 (inactive) | -0.391 | 4.73 (inactive) | 0.822 (inactive) | -0.217 (inactive) | 0.631 (inactive) | -0.146 | 0.269 (inactive) | -0.546 (inactive) | 0.731 |
| [N-]=[N+]=NCc1ccccc1C[C@]1(C(=O)NCc2ccccc2)N=C(c2ccc(OCCCO)cc2)O[C@H]1c1ccccc1CN=[N+]=[N-] | 0.477 | -4.58 (inactive) | -0.333 (inactive) | 1.27 (inactive) | -1.73 (inactive) | 0.208 | 0.237 | 0.135 | 0.623 | -0.603 | 1.76 (inactive) | 1.09 | 18.7 (active) | 5.01 (inactive) | 2.53 (inactive) | 0.936 (inactive) | 2.34 | -1.09 (inactive) | 0.145 (inactive) | 0.094 |
| C=CC[C@@]12N=C(c3ccc(OCCCO)cc3)O[C@@H]1c1ccccc1N(Cc1ccccc1)C2=O | 0.711 | -4.31 (inactive) | 0.519 (inactive) | 1.1 (inactive) | -1.66 (inactive) | 0.25 | 0.605 | 1.19 | 0.909 | 2.06 | 1.04 (inactive) | 1.47 | 31.3 (active) | 28.1 (active) | 3.1 (inactive) | 2.31 (inactive) | -0.0677 | -0.812 (inactive) | -0.091 (inactive) | -1.59 |
| COC(=O)[C@@]1(Cc2ccc(F)cc2)[C@H]2c3cc(C(=O)N4CCCC4)n(CCO)c3C[C@H]2CN1C(=O)c1ccccc1 | 0.181 | -0.225 (inactive) | 0.452 (inactive) | 0.201 (inactive) | -0.773 (inactive) | 0.0865 | -0.0719 | -0.113 | 0.0413 | -1.69 | -1.56 (inactive) | -0.193 | 2.59 (inactive) | 0.279 (inactive) | 1.48 (inactive) | 0.716 (inactive) | 0.871 | 0.54 (inactive) | 2 (inactive) | 0.15 |
